JMJD2A Tudor: inhibitors of human JMJD2A Tudor domain | O75164 | AlphaScreen JMJD2A-Tudor / H3K4me3 peptide binding | Potency, µM (doses to about 114 µM), without a hit: top-dose activity change, negative = inhibition, actives largely listed as inhibitors | hit rate 4.4% among 390,000; note: % is set by controls: 0 for no effect and ±100 for the full control effect; nearly all actives have a fitted effect of over 50% in size
Target sequence (O75164 whole entry, looked up, the tested form may be a part): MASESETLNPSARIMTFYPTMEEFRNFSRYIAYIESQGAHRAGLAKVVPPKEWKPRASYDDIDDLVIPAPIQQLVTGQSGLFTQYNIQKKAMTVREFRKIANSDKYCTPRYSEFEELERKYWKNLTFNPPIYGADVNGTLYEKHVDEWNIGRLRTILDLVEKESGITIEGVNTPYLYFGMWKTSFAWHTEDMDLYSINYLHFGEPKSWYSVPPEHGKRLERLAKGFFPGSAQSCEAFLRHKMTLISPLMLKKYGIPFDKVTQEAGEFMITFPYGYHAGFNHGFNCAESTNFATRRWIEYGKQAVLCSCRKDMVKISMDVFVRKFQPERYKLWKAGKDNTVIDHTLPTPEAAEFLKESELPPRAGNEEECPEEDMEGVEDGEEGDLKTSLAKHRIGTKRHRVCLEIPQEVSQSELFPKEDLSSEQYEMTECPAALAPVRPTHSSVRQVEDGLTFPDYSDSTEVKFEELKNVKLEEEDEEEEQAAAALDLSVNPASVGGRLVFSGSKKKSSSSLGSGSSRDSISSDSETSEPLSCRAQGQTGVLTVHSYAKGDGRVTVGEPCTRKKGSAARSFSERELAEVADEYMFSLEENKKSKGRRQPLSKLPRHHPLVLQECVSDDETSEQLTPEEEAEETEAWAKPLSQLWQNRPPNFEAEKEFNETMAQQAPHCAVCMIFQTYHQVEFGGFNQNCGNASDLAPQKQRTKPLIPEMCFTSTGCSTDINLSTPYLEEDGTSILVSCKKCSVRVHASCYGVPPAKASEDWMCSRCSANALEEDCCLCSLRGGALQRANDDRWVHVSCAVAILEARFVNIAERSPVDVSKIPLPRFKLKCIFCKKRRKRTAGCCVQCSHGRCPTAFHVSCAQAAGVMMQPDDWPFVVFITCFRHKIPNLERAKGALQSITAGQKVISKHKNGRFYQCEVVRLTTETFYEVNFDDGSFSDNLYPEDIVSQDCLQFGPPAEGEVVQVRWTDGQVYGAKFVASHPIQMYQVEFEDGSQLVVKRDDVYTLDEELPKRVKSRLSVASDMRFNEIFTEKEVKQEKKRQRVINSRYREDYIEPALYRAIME
GLS inh: blocks human kidney-isoform glutaminase activity. O94925. GLS enzymatic activity, qHTS titration. Potency, µM (series often up to 45.5 µM), without a hit: top-dose activity change, negative = inhibition, hits mostly inhibitors. hit rate 0.21% among 410,000; note: % is set by controls: 0 for no effect and ±100 for the full control effect
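Assay buffer: 45 mM KH2PO4 pH 8.2, 0.02% Tween-20. hKGA acts on L-glutamine (1 mM solution added); product glutamate is reported by an oxidase/peroxidase Amplex Red coupling, with fluorescence taken at baseline and 30 min.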
BAZ2B block: BAZ2B (human) inhibition. AlphaScreen BAZ2B-H3K14Ac peptide displacement. Potency, µM (highest dose often 114 µM), without a hit: top-dose activity change, negative = inhibition, actives largely listed as inhibitors. hit rate 4.4% among 360,000. AID 504333; note: % is set by controls: 0 for no effect and ±100 for the full control effect; nearly all actives have a fitted effect of over 60% in size
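Multi-concentration screen (max 110 uM) measuring displacement of acetylated histone H3 peptide from BAZ2B by AlphaScreen, using 50 nM protein, 50 nM peptide and 10 ug/mL streptavidin donor plus Ni-chelate acceptor beads.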
G9a block: inhibitors of human histone lysine methyltransferase G9a; Q96KQ7; G9a H3K9 monomethylation, AlphaScreen, 2 h; Potency, µM (series often up to 102 µM), for inactives: top-dose activity, negative = inhibition, usual class: inhibitors; hit rate 8.8% among 350,000; note: % is set by controls: 0 for no effect and ±100 for the full control effect; nearly all actives have a fitted effect of over 75% in size
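AlphaScreen read-out: biotin-H3K9 peptide (500 nM) methylation by 20 nM enzyme with 20 uM SAM, 2 h at room temperature after 15 min compound preincubation; anti-monomethyl H3K9 antibody plus donor/acceptor beads, 10 min dark.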
HP1b chromo inh: blocks HP1-beta chromodomain binding to methylated histone tails | AlphaScreen HP1-beta / biotin-H3K9me3 peptide binding | Potency, µM (top dose mostly 114 µM), for inactives: at the highest dose activity change, negative = inhibition, usual class: inhibitors | hit rate 0.56% among 390,000; note: nearly all actives have a fitted effect of over 70% in size
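Compound inhibition of the preformed complex between 50 nM HP1-beta and 50 nM biotinylated H3K9me3 peptide was read by AlphaScreen. Buffer was PBS pH 7.4 with 0.01% Tween-20. Incubations ran 30 min at room temperature, with 10 ug/mL donor/acceptor beads.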
* hit, by the source's call; u = inconclusive; x = not tested or not shown; ! = not confirmed by another sample; [ ] = dose if it differs, or a comment. The list is not random: actives were taken first. Their share in the collection is about 10%. Calls come from the whole dose curve; as a rule, active = well fitted curve in the direction sought with a large enough effect; inconclusive = small, poorly fitted or top-dose-only effect, or another doubt; inactive = no such curve, though single readings can be large; an effect the other way counts as inactive or inconclusive. Potency is the fitted concentration of half-maximal effect.

SMILES | JMJD2A Tudor | GLS inh | BAZ2B block | G9a block | HP1b chromo inh
COCCn1c(=O)c(-c2cccs2)nc2cnc(Oc3ccc(OC)cc3)nc21 | x | x | x | -4.8%[12.7 µM] | x
Cn1c(-c2nonc2N)nc2ccccc21 | 9.3% | -4.8% | -27.4% | 39.8µM* | 46.5%
COc1ccc(NC(=O)N(C2CCCCC2)C(C)c2ccco2)c(OC)c1 (stereo not given) | u | 18.0% | u | 44.7µM* | 6.8%
N#CC1=C(N)SC(N)=C(C#N)C1c1c(Cl)cccc1Cl | u | 19.2% | u | 11.2µM* | -9.4%
Cc1cc(-c2ccco2)n(CC(=O)NCc2ccco2)n1 | -24.1% | -5.9% | 1.2% | 50.1µM* | 30.7%
Clc1ccc(OCCCN2CCCCC2)c(Br)c1 | 3.98µM* | -1.2% | 79.4µM* | 3.55µM* | u
O=C(c1ccc(Cl)c(S(=O)(=O)N2CCOCC2)c1)N1CCc2ccccc2C1 | -0.8% | 15.6% | x | x | 36.1%
CCOC(=O)c1sc2cc([N+](=O)[O-])cc(SCC(C)C)c2c1N | 39.8µM* | 0.8% | -8.9% | -34.0%[59 µM] | u
CN(C)c1ccc(NC(=O)CSc2nc(N)c(C(=O)Nc3ccc(N(C)C)cc3)s2)cc1 | u | 57.8% | 20µM* | u | u
CC1(C)CC2CC(C)(CN2CC(=O)C(C#N)c2ccccc2)C1 (stereo not given) | -25.6% | 11.0% | -10.6% | u | 34.2%
CC1CCC2C(=O)N(c3ccc(C(=O)Oc4cccc5cccnc45)cc3)C(=O)C2C1 (stereo not given) | 56.2µM* | -20.0% | 50.1µM* | u | 4.6%
CCCN(CCC)CCNc1c(N2CCN(C(=O)OCC)CC2)c(=O)c1=O | 0.0% | 4.0% | 8.3% | 79.4µM* | 21.7%
O=C1CSC(=S)N1/N=C/c1cc(Br)ccc1O | x | x | 5.01µM* | 10µM* | x
COc1ccc(-c2ccc3oc(-c4ccc(OC)cc4)c(-c4cc(OC)c(OC)c(OC)c4)c3c2)cc1 | -15.1% | 16.4% | x | x | 20.0%
O=C1N=C(N2CCN(c3ccccc3)CC2)S/C1=C/c1cccs1 | -24.6% | -15.7% | -33.3% | -20.0%[59 µM] | -1.1%
CCCCN(CCCC)S(=O)(=O)c1ccc(OC)c2ncccc12 | -12.2% | 7.0% | 7.5% | 20.2%[59 µM] | 19.1%
CC(CCc1ccccc1)NC(=O)COC(=O)C1=COCCO1 (stereo not given) | -7.4% | -2.7% | 2.6% | -1.4% | 44.8%
CC(C)(C)c1ccc(C(=O)Nc2nnc3n2CCS3)cc1 | -3.9% | -7.4% | 2.1% | 52.8%[59 µM] | 23.6%[57 µM]
CCCN(CCC)CC(O)Cn1cc(/C=C/C(=O)c2ccc(OC)cc2)c2ccccc21 (stereo not given) | 44.7µM* | -5.3% | u | -45.2%[59 µM] | -19.3%
COc1cc2c(cc1OC)CN(Cc1nc3ccsc3c(=O)[nH]1)CC2 | u | -0.8% | 39.8µM* | u | 37.2%
C(=N\N1CCOCC1)/c1nc(-c2ccccc2)n2ccccc12 | -29.8% | 2.0% | u | 17.8µM* | 6.2%
CCOC(=O)c1c(/N=C/c2ccc(C)cc2O)sc2c1CCC2 | -27.1% | 13.9% | u | 44.7µM* | -38.0%
N#C[C@H]1C[C@H]2C[C@@H]2N1C(=O)[C@@H](N)C12CC3CC(CC(O)(C3)C1)C2 | x | -8.4% | x | x | x
COc1ccc(CNCCCC(=O)Nc2c(Cl)ccc(C)c2Cl)cc1OC | 0.794µM* | -15.0% | 56.2µM* | 3.16µM* | 79.4µM*
CC(=O)COC(=O)C1CCN(S(=O)(=O)c2cc([N+](=O)[O-])ccc2Cl)CC1 | 56.2µM* | u | 50.1µM* | u | 16.7%
SMILES | JMJD2A Tudor | GLS inh | BAZ2B block | G9a block | HP1b chromo inh
CN(C)c1ccc(N=Nc2ccccc2C(=O)OCC(=O)NC2CCCC2)cc1 | 31.6µM* | 9.8% | 12.6µM* | 11.2µM* | -86.5%
CC(=O)C1=C(O)C(=O)N(c2ccc(O)cc2)C1c1ccccc1Cl (stereo not given) | -11.0% | 1.9% | -13.8% | u | u
Cc1ccc(-n2cc3c(c2-c2ccccc2Br)c(=O)n(C)c(=O)n3C)cc1N | u | 1.9% | 50.1µM* | u | -7.5%
O=C(NC(=S)NCCC1=CCCCC1)c1ccccc1Br | -5.6% | -13.3% | 50.1µM* | x | 19.8%
O=C(Cn1sc2ccccc2c1=O)Nc1ccccc1 | x | 7.08µM* | x | x | x
Cc1c(O)cc2c(c1O)C(=O)CC(c1ccc(O)cc1)O2 (stereo not given) | u | -28.2% | 56.2µM* | u | -6.1%
COc1ccc(N=N/C(=C\O)C(=O)c2cccs2)cc1 | 15.8µM* | 49.6% | 11.2µM* | 20µM* | u
COc1cccc(NC(=O)c2ccc3c(O)c(S(=O)(=O)c4ccccc4)c(=O)[nH]c3c2)c1 | 44.7µM* | 16.7% | -9.0% | 13.7%[59 µM] | -15.6%
Nc1nc2ncc(C(=O)c3cc(F)ccc3O)cc2s1 | 3.1% | -6.9% | -12.0% | x | 28.9%
COc1ccccc1C(=O)NC(CCSC)C(=O)OCC(=O)c1ccc[nH]1 (stereo not given) | -34.5% | 4.8% | -7.9% | 6.0%[59 µM] | -4.1%
NC(C(=O)N[C@@H]1C(=O)N2C(C(=O)O)=C(Cl)CS[C@H]12)c1ccccc1 (stereo not given in full) | x | x | x | 2.38µM*! | x
O=[N+]([O-])c1cccc(-c2csc(N/N=C/c3cccc(O)c3)n2)c1 | 56.2µM* | u | u | 35.5µM* | 44.7µM*
COc1cc(OC)cc(C(=O)OCC(=O)Nc2ccc(N3CCCCC3)cc2)c1 | 0.0% | 15.5% | -5.9% | 10µM* | 29.7%
CN(C)C(=O)c1ccc(-c2ccc3ncnc(N(C)Cc4ccco4)c3c2)cc1 | x | x | x | -2.0%[0.501 µM] | x
CN(C)/N=C1\C(=O)N(CN2CCN(c3ccccc3)CC2)c2ccccc21 | -26.4% | 12.3% | -34.0% | 23.1%[12.7 µM] | 18.6%
O=C(O)c1cc([N+](=O)[O-])cc([N+](=O)[O-])c1N1CCN(c2cccc(C(F)(F)F)c2)CC1 | -35.5% | 2.1% | -35.5% | 56.2µM* | -16.5%
CNc1oc(C)nc1S(=O)(=O)c1ccccc1 | u | 0.7% | -4.1% | u | u
COc1ccc(-c2nnn(CC(=O)N3CCN(c4ccc(F)cc4)CC3)n2)cc1 | -2.2%[11.4 µM] | -7.6% | -20.9% | 27.4% | 6.7%
CN(C)S(=O)(=O)c1cccc(NC(=O)COC(=O)c2cc(-c3cccc(Br)c3)nc3ccccc23)c1 | -12.8% | -8.4% | -22.3% | -6.6%[59 µM] | 14.6%
CC(Oc1ccc(F)cc1)C(=O)Nc1cc(S(=O)(=O)N2CCCCC2)ccc1N1CCN(C)CC1 (stereo not given) | -26.0% | -4.1% | x | x | 12.7%
CCCC(=O)N1CCCC1(C)C(=O)Nc1cccc(OC(C)C)c1 (stereo not given) | x | -0.1% | x | x | x
CCCCCOC(=O)Cn1c(=O)oc2ccc(C)cc21 | 38.3% | -4.4% | 36.5% | 34.8% | 76.6%
O=C(CN1C(=O)C2C3C=CC(C4CC34)C2C1=O)Nc1cccc2ncccc12 (stereo not given) | -16.5% | 2.5% | -19.2% | 16.2% | 0.8%
Cc1ccc(NC(=O)CN(C)C(=O)Cc2ccc3c(c2)CCC3)cc1 | -0.7% | -12.3% | 9.2% | 50.1µM* | 31.9%
Nc1cccc2c1nnn2C1OC(CO)C(O)C(O)C1O (stereo not given) | x | x | -16.0% | 3.3% | x
